Assay results published in the supplement of paper PMC11732987, “Enantioselective OTUD7B fragment discovery through chemoproteomics screening and high-throughput optimisation” (Communications Chemistry, 2025).

Columns and labels:
Assay in all cases: log2 ratio of Biotin-Ahx-Ub-VS probe labelling (fragment/DMSO); higher = less target engagement (more negative = stronger competition), active = hit call of the paper (q ≤ 0.05, log2 ratio ≤ -1)
Conditions in all cases: compound concentration: 200 uM; treatment time: 3 h
USP42 = molecular target: T1, USP42 (UniProt Q9H9J4)
T1 sequence (whole entry): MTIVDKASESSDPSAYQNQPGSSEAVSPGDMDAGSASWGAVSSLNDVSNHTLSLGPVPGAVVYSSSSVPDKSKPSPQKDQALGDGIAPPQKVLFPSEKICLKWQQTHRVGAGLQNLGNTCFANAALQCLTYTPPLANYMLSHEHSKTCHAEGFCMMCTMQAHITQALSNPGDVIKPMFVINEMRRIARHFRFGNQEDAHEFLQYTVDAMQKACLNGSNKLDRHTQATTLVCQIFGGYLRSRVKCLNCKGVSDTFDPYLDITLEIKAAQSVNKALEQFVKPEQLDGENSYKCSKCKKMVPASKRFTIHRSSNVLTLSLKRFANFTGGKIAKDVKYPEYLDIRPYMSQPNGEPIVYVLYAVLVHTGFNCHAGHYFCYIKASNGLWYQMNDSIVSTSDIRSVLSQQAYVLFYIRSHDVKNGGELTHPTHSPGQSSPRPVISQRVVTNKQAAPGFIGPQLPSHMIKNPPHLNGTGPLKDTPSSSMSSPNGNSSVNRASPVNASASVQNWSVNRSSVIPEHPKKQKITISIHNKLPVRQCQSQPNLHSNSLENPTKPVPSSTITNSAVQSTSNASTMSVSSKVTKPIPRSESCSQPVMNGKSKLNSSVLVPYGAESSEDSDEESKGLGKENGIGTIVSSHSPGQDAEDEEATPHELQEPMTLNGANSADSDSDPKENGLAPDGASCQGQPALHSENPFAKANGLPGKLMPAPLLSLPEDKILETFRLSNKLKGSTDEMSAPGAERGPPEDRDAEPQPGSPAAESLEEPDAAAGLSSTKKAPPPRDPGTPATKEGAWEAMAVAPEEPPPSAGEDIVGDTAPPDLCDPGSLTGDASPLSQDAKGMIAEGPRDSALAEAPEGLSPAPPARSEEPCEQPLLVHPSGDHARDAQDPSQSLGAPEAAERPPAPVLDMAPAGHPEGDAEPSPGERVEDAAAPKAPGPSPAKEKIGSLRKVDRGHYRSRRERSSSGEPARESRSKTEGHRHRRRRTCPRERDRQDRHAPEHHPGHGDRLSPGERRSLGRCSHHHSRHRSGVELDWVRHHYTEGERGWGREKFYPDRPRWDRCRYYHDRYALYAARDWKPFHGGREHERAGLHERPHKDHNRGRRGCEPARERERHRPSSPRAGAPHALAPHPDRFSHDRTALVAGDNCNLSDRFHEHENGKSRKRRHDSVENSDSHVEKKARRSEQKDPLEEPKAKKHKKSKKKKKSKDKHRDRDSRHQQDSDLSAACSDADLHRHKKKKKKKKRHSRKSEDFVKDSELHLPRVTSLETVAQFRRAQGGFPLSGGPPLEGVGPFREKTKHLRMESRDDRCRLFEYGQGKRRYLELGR
Procedure, shortened: (§1)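 Each value is an average log2 ratio of fragment to vehicle, tested by unpaired t-test. The underlying Spectronaut label-free quantities were global-median-normalised, and only proteins with ≥2 unique peptides were included. Triplicate HEK293T lysate samples (495 µg) were exposed to fragment at 200 µM or vehicle for 3 h, then to Biotin-Ahx-Ub-VS at 0.5 µM final for 1 h, before NeutrAvidin enrichment of labelled DUBs, LysC and trypsin digestion, and diaPASEF LC-MS/MS.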

USP46 = USP46 (UniProt P62068)
Sequence of USP46 (P62068 whole entry): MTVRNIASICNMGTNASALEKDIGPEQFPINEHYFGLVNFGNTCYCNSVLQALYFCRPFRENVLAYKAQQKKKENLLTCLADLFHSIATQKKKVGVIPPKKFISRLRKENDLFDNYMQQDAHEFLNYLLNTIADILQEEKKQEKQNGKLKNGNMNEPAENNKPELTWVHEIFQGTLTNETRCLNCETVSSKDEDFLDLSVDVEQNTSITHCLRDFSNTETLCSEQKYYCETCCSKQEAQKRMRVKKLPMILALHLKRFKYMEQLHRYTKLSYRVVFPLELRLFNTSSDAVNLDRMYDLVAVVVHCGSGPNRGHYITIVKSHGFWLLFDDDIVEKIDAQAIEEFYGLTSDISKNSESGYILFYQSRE
Procedure, shortened: as §1

USP47 = molecular target: T2, USP47 (UniProt Q96K76)
T2 sequence (whole entry): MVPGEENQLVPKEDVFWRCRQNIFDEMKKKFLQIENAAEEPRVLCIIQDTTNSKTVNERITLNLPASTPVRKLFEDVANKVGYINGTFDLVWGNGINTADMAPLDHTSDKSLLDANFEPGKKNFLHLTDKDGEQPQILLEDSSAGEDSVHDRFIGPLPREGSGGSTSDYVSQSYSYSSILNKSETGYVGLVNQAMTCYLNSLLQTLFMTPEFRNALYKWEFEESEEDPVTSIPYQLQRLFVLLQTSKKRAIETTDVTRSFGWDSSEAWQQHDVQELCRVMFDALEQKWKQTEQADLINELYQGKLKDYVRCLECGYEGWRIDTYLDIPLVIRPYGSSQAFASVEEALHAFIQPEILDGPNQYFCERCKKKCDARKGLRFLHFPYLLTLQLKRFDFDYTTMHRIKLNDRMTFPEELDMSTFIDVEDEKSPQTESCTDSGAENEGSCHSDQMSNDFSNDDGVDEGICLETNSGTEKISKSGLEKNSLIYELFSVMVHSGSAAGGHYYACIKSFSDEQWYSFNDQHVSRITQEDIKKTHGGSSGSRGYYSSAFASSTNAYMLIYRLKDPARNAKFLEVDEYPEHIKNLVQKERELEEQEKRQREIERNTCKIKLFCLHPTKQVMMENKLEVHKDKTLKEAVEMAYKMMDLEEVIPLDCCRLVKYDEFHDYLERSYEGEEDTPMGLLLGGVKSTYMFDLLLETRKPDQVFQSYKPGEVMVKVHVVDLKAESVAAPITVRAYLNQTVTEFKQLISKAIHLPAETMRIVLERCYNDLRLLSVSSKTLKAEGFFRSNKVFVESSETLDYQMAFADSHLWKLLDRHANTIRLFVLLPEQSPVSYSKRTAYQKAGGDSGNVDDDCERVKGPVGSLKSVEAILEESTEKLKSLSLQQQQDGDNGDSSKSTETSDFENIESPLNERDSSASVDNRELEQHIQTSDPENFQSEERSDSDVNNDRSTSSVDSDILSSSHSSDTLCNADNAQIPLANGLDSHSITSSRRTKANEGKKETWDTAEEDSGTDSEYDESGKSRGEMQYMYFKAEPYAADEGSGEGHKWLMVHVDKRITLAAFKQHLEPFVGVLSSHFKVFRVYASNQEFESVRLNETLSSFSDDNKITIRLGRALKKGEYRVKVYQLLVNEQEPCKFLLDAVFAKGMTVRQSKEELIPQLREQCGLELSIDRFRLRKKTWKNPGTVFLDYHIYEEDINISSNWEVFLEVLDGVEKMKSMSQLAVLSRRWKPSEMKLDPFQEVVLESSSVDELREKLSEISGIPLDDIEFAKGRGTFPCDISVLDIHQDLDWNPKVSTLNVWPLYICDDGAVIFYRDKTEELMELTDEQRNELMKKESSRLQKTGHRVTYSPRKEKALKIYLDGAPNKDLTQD
Procedure, shortened: as §1

USP48 = molecular target: T3, USP48 (UniProt Q86UV5)
T3 sequence (whole entry): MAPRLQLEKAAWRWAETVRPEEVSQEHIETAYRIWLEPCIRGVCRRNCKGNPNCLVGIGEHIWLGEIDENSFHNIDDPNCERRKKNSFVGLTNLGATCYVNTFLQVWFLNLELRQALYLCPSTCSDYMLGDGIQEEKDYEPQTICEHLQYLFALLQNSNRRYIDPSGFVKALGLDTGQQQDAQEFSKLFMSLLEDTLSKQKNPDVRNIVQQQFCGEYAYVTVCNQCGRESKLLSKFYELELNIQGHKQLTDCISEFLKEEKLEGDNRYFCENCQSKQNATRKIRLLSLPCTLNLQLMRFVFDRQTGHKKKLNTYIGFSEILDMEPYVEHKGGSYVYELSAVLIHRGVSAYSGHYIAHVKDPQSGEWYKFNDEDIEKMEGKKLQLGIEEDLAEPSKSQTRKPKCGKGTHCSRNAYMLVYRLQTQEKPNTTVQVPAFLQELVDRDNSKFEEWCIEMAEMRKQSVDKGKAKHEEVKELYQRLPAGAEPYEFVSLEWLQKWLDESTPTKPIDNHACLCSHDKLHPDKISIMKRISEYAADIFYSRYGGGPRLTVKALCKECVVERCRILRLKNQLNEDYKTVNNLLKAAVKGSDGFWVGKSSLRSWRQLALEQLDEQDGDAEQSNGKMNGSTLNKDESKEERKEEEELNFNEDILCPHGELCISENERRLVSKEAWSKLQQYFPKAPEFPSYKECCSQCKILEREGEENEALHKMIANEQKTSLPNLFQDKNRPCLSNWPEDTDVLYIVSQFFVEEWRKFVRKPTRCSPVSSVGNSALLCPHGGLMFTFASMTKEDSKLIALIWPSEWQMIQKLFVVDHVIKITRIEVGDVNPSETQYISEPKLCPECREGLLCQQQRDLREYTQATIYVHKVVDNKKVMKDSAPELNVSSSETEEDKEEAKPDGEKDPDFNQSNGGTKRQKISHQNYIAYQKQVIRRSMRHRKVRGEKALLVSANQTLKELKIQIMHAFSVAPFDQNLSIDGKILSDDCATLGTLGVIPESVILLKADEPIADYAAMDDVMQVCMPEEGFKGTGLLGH
Procedure, shortened: as §1

USP5 = molecular target: T4, USP5 (UniProt P45974)
T4 sequence (whole entry): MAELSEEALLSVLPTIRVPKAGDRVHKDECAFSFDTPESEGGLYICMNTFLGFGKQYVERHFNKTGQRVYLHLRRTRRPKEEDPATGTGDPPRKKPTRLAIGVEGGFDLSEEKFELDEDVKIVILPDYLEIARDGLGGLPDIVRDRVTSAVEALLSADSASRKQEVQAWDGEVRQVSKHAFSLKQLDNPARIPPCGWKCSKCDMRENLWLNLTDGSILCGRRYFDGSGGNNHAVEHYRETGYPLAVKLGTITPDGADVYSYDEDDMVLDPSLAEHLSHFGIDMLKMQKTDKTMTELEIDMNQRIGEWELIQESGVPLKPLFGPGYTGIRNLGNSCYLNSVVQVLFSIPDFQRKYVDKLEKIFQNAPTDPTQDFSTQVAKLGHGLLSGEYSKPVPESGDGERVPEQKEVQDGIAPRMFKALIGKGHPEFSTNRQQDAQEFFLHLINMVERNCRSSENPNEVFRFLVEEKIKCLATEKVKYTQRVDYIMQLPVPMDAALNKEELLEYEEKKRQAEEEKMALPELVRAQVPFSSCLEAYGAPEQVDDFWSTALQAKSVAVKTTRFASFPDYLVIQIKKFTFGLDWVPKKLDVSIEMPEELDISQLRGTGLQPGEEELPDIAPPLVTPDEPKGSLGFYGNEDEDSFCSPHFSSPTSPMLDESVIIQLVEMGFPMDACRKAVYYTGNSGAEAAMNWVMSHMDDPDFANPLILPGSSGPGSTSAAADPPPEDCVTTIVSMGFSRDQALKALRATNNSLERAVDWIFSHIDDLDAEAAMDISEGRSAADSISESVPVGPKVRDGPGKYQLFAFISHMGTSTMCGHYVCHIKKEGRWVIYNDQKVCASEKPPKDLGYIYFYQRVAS
Procedure, shortened: as §1

USP54 = USP54 (UniProt Q70EL1)
Procedure, shortened: as §1

USP7 = USP7 (UniProt Q93009)
Sequence of USP7 (Q93009 whole entry, looked up): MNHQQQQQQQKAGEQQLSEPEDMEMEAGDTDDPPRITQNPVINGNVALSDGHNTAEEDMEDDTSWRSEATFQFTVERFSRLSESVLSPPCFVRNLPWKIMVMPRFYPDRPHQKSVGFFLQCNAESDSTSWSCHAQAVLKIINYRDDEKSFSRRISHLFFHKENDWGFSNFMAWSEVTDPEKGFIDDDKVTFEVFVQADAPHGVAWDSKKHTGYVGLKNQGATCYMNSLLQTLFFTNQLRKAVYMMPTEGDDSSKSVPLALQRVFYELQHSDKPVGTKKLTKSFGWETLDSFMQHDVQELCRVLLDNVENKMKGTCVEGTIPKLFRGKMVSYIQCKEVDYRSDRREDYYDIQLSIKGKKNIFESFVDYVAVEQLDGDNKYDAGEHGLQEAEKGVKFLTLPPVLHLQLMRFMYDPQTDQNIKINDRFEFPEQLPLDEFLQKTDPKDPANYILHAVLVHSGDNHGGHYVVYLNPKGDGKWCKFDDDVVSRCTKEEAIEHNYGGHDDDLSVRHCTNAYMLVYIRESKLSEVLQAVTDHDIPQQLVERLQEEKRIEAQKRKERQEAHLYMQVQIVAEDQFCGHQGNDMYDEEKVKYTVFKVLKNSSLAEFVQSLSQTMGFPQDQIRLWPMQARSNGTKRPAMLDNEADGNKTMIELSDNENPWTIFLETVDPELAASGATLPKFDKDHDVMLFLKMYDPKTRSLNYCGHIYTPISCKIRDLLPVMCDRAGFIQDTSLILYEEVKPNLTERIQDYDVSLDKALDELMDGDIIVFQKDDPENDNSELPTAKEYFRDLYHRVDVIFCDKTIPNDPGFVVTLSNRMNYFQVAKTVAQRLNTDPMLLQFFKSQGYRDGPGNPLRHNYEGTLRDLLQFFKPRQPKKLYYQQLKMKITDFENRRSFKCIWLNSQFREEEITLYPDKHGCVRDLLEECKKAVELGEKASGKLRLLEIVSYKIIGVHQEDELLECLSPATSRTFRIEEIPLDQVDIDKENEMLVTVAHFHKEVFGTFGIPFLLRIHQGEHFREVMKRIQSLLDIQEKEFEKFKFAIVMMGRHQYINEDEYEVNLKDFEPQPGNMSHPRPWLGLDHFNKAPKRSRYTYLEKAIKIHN
Procedure, shortened: as §1

USP8 = molecular target: T5, USP8 (UniProt P40818)
T5 sequence (whole entry): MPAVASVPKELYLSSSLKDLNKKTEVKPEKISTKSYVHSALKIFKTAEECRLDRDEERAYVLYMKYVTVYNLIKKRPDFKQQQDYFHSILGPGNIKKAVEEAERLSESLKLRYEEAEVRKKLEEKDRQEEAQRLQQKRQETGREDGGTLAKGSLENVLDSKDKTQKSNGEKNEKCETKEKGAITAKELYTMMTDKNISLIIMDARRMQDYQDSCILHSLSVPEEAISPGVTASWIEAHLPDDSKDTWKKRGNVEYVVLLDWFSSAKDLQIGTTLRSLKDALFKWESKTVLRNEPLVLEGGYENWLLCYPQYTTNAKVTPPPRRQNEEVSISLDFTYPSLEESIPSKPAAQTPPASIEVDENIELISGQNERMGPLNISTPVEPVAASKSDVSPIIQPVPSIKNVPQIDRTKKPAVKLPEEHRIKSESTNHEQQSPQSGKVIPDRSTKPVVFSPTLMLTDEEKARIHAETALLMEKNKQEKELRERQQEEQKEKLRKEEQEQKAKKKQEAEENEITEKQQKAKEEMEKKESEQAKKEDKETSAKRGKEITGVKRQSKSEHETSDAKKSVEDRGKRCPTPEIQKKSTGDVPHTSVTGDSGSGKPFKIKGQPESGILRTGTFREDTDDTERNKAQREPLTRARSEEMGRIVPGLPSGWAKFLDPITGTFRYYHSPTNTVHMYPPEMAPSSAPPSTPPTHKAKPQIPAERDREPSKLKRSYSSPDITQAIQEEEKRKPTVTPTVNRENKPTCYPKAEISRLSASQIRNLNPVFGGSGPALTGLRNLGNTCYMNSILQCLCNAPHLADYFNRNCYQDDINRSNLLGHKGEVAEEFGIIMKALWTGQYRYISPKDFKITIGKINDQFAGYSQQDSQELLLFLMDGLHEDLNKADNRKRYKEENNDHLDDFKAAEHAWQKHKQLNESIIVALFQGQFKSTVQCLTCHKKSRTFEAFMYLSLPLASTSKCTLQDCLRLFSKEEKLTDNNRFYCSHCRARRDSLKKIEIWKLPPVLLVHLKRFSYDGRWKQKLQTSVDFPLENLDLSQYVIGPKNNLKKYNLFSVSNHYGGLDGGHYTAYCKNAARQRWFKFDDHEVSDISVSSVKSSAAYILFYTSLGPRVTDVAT
Procedure, shortened: as §1

USP9X = USP9X (UniProt Q93008)
Sequence of USP9X (Q93008 whole entry): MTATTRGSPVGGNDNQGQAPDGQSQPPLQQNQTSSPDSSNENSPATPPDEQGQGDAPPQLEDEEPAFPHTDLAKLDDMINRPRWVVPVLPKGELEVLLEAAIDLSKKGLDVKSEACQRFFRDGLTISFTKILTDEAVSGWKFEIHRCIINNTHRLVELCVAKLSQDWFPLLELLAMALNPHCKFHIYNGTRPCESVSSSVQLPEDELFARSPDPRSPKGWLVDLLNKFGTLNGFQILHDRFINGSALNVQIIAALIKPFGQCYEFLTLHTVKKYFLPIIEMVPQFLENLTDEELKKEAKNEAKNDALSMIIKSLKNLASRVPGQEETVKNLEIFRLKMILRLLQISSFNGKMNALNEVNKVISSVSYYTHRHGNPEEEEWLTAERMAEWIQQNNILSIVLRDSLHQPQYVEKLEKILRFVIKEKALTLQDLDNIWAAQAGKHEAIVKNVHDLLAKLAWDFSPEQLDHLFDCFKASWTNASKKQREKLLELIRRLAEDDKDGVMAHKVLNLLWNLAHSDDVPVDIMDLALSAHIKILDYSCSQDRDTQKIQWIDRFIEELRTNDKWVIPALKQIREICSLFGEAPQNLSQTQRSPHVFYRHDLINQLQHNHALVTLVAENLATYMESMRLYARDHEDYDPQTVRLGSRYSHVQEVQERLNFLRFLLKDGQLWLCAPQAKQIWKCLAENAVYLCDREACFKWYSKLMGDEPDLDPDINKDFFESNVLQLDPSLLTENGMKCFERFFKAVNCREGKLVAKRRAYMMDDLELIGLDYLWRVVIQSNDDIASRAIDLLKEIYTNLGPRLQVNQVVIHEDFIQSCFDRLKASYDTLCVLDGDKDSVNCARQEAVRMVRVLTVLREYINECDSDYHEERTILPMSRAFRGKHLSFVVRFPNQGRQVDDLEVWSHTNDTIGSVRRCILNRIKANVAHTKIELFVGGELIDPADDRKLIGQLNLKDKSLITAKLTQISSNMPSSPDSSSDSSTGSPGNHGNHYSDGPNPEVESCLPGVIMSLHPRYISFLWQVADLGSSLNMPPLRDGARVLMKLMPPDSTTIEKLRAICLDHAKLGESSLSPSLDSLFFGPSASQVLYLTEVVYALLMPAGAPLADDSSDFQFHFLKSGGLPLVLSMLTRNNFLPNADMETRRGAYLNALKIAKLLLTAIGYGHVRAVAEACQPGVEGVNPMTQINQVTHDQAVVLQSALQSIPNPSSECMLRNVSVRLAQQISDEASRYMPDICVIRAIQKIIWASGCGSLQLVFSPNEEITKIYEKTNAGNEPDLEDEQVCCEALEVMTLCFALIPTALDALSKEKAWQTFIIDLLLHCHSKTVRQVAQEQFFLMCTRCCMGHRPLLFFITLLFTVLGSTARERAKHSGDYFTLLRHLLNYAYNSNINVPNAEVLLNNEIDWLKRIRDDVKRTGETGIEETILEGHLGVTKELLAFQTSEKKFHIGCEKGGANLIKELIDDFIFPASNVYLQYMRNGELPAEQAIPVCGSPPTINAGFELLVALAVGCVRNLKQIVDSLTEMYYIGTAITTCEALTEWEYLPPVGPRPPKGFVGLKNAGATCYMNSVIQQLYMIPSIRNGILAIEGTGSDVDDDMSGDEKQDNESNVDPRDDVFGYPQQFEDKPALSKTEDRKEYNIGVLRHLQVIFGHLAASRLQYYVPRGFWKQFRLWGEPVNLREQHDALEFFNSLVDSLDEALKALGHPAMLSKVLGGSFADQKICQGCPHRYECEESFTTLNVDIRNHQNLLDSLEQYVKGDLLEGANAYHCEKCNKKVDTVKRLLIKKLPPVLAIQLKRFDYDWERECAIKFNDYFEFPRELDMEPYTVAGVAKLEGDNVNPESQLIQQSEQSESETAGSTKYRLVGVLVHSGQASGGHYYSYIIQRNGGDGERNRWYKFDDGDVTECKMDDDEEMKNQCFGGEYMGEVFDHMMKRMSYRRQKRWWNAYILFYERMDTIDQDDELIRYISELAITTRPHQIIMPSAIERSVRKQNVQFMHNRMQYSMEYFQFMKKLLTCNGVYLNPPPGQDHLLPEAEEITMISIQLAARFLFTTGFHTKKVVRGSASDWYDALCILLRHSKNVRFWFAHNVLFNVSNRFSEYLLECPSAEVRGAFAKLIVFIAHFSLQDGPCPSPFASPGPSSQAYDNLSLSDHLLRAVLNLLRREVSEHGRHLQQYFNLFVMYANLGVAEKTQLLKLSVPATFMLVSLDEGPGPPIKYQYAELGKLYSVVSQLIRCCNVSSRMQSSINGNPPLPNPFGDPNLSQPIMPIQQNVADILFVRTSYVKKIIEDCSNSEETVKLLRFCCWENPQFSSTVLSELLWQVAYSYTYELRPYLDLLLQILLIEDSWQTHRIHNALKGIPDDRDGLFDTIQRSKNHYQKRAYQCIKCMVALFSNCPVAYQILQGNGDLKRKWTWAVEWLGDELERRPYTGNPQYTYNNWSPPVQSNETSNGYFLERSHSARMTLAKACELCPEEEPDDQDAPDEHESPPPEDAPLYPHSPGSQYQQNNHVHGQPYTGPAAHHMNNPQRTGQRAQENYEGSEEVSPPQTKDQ
Procedure, shortened: as §1

UniProt O00487 = molecular target: UniProt O00487
Sequence of UniProt O00487 (O00487 whole entry): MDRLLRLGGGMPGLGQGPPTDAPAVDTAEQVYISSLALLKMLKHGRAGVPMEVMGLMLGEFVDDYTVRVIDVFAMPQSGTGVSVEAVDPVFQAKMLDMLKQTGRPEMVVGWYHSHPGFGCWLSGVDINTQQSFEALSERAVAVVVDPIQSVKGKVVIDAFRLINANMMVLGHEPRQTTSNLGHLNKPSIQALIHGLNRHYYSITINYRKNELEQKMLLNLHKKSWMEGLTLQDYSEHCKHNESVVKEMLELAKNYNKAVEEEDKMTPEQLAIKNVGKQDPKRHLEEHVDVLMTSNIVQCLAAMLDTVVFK
Procedure, shortened: as §1

Measured: log2 ratio of Biotin-Ahx-Ub-VS probe labelling

Cc1cccc(NC(=O)CCl)c1C
inactive: USP42 0.0545 | USP46 -0.22 | USP47 -0.266 | USP48 -0.0682 | USP5 -0.738 | USP54 -0.507 | USP7 -0.293 | USP8 -0.346 | USP9X -0.185 | UniProt O00487 -0.182
